Only some compounds are listed: those with a hit (about 21% of all), similar ones and a draw of the others.
Pf growth 96h = P. falciparum growth inhibition at 96 hour, primary screen for plastid delayed-death inhibitors; P. falciparum luciferase reporter growth, 96 h; Potency, µM (highest dose often 28.7 µM), without a hit: at the highest dose activity change, negative = inhibition, usual class: inhibitors; 6.9% of 320,000 active; note: potency is the fitted concentration of half-maximal effect; % is set by controls: 0 for no effect and ±100 for the full control effect
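Compounds incubated with erythrocytes infected by luciferase-expressing P. falciparum (2% hematocrit, 0.05% parasitemia final) for 96 hours, 37 C in 5% CO2. Growth inhibition scored as decreased luciferase luminescence.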
Cycloheximide cs = counter-screen hit for Shiga toxin inhibitors, cycloheximide; max response, %; 12% of 300,000 active; cell reporter, cycloheximide protein synthesis inhibition counterscreen; AID 2314; in the data active = max response mostly above about 13%, no sharp cut-off; inactive = mostly below about 14%; note: read at 38.3 µM for the half of the compounds with a filed dose; 0% is about no effect
NS1 inh = blocks influenza NS1 protein function; 0.4% of 270,000 active; Potency, µM (titrated, usually from 46.1 µM), inactives show top-dose activity, positive = more growth; calls by dose curve; note: potency is the fitted concentration of half-maximal effect; actives are rising curves; nearly all actives have a fitted effect of over 50% in size
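OD600 was taken as the measure of yeast growth restored by compound in an NS1-expressing S. cerevisiae strain. Cells had been washed out of glucose medium and diluted 1:100 into galactose -URA medium, pH 6.0.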
SARS PLpro yeast = blocks SARS-CoV papain-like protease in a yeast assay; S. cerevisiae expressing SARS-CoV PLpro, growth rescue; Potency, µM (series often up to 32.9 µM), inactives show at the top dose activity, positive = growth rescue, most hits filed as activators; 0.19% of 330,000 active; AID 485353; calls by dose curve; note: potency is the fitted concentration of half-maximal effect; 0% is about no effect; nearly all actives have a fitted effect of over 55% in size
Pf growth 48h = P. falciparum growth inhibition at 48 hours (one generation). P. falciparum luciferase growth in erythrocytes, 48 h. Potency, µM (titrated, usually from 28.7 µM), inactives show at the highest dose activity change, negative = inhibition, most hits filed as inhibitors. 5.9% of 310,000 active. AID 504832; note: potency is the fitted concentration of half-maximal effect; % is set by controls: 0 for no effect and ±100 for the full control effect
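In quantitative HTS format, infected erythrocytes bearing luciferase-reporter parasites were treated for a single generation at 37 C. Luminescence after adding detection reagent served as the growth measure.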
Shiga inhibitor = inhibitors of Shiga toxin in Vero cells. Vero cells, Shiga toxin protein synthesis inhibition reporter. inhibition, % at 38.7 µM. 9.2% of 290,000 active. AID 2315; in the data active = inhibition mostly above about 28%, no sharp cut-off; inactive = mostly below about 43%; note: 0% is about no effect
Numbers without * were called inactive; ? = inconclusive; . = no result shown; [ ] = remark or other dose. Unless noted, calls come from the whole dose curve; as a rule, active = well fitted inhibition curve with a large enough effect; inconclusive = small, poorly fitted or top-dose-only effect, or another doubt; inactive = no such curve, though single readings can be large or run the other way.

SMILES	Pf growth 96h	Cycloheximide cs	NS1 inh	SARS PLpro yeast	Pf growth 48h	Shiga inhibitor
CC(=O)/C(N=Nc1ccc(C(=O)O)cc1)=C(\C)O	-1%	-2	-1%	-1%	8%	4
Cc1ccc2c(CC(=O)NC3CCS(=O)(=O)C3)coc2c1C (stereo unspecified)	?	-6	5%	5%	25%	-23
CC(C)(C)C1CCc2sc(C(=O)NNC(=O)CCl)cc2C1 (stereo unspecified)	?	59*	.	?	?	109*
CN(/N=C/c1ccc(Cl)cc1Cl)c1ncc(Cl)cc1C(F)(F)F	-8%	1	-6%	2%	?	-11
O=C(c1ccccc1)N1CC(COc2ccccc2)OC(c2cccnc2)O1 (stereo unspecified)	.	16*	-83%	-16%	7%	29
CC(=O)Oc1c(C)c(OC(C)=O)c2c(c1C(C)=O)OC1CC(=O)C(C(C)=O)=C(O)C21C (stereo unspecified)	12µM*	-2	-51%	-1%	8.3µM*	-7
Cc1ccc(S(=O)(=O)N2CCCC2C(=O)Nc2cc(C)on2)cc1 (stereo unspecified)	26%	-2	-3%	-6%	4.7µM*	14
O=C(Nc1ccc(NC(=O)c2cc3ccccc3o2)cc1)c1ccco1	0%	1	-2%	1%	0%	42
CCOC(=O)CSc1nc(Nc2ccc3c(c2)OCO3)c2ccccc2n1	8.3µM*	-2	-35%	-28%	8.3µM*	-19
C=C(C)COc1ccc(C2NC(=O)c3ccccc3O2)cc1OCC (stereo unspecified)	41%	-3	-6%	-8%	77%	-3
O=C(O)Cc1ccc(NC(=O)c2ccc3c(c2)C(=O)N(Cc2ccco2)C3=O)cc1	?	25	10%	-5%	14%	11
O=C(Nc1cccc(-c2csc(Nc3cccc(C(F)(F)F)c3)n2)c1)c1ccccc1	?	-1	24%	-10%	12µM*	8
CCc1ccc(NC(=S)N2CCC(NC(=O)c3ccccc3OC)CC2)cc1	48%	0	0%	3%	-6%	-3
CCc1cc(=O)oc2cc(C)cc(OC(C)C(=O)NCc3ccccn3)c12 (stereo unspecified)	2.1µM*	-3	-7%	4%	3.7µM*	-1
O=c1cc(CSc2nnc(-c3cccnc3)n2-c2ccccc2F)nc2sccn12	9%	-4	27%	2%	-12%	-9
CN(C)c1ccc(CNc2ccc3c(c2)ncn3C(C)(C)C)cc1	18%	28*	-2%	0%	13%	58*
O=C(NN1CCOCC1)c1ccc(S(=O)(=O)N2CCCCC2)cc1	37%[5.75 µM]	1	.	0%	10%	15
COc1ncccc1-c1nnn(-c2ccc(F)cc2)n1	251%	54*	0%	-1%	410%	71*
COc1ccc(NC(=O)CSc2nc3ccccc3nc2N2CCOCC2)c(OC)c1	13%	-4	4%	-8%	-24%	6
Nc1nnnn1/N=C/c1ccc(Br)cc1	67%	10	7%	-3%	33%	26
O=C(O)CSc1nnc(-c2ccccc2)o1	11%	-2	4%	2%	-16%	37
Cc1cccc(C(=O)NNC(=O)CSc2nnc(C3CC3)n2C)c1	?	-1	7%	0%	?	3
Cc1cc(C)cc(N2C(N)=NC(N)=NC2c2cccc(Cl)c2)c1 (stereo unspecified)	5%	-1	2%	15%	1.2µM*	-4
O=C(O)c1ccccc1C(=O)NNc1cccc(Cl)n1	116%	49*	5%	0%	161%	98*
CC(C)CCN1CCN(Cc2coc3ccccc3c2=O)CC1CCO (stereo unspecified)	4.1µM*	12	9%	-1%	3%	23
SMILES	Pf growth 96h	Cycloheximide cs	NS1 inh	SARS PLpro yeast	Pf growth 48h	Shiga inhibitor
Cc1ccc(C2C3C(=O)N(c4ccccc4)C(=O)C3N3CCCN23)cc1 (stereo unspecified)	206%	28*	-2%	1%	81%	-9
COc1ccccc1CNS(=O)(=O)c1ccc2[nH]c3c(c2c1)CCCCC3	.	6	.	.	.	16
Cn1ccnc1C1CCCCN1Cc1nc(-c2ccc(Cl)cc2)no1 (stereo unspecified)	?	1	-6%	1%	12µM*	-14
Cc1ccc(NC(=O)CCN2C(=O)c3ccncc3C2=O)cc1	3%	0	5%	4%	34%	-15
O=C(CCCOc1ccc(Cl)cc1Cl)N1CCCc2ccccc21	17%	30*	-87%	-11%	.	56*
CC1(CCc2ccc3c(c2)OCO3)NCCc2c1[nH]c1ccccc21 (stereo unspecified)	?	-1	0%	0%	10µM*	-13
O=C(CCSc1nc(-c2ccco2)cc(C(F)(F)F)n1)NCCc1ccccc1	3%	33*	-14%	-2%	?	54
COC(=O)C1(C)NC(c2ccc(O)cc2)C2C(=O)N(c3ccc(C)cc3)C(=O)C21 (stereo unspecified)	4.7µM*	-1	1%	-2%	30%	9
CCc1nnc(NS(=O)(=O)c2ccc(NC(=O)Nc3ccc(OC)cc3)cc2)s1	?	-1	?	0%	34%	-6
CC(C)[C@H](NC(=O)c1ccco1)C(=O)N(C)Cc1ccc(C(F)(F)F)cc1	4%	9	-11%	1%	-4%	-11
COc1ccc(NC(=O)c2c(-c3c(Cl)cccc3Cl)noc2C)c(OC)c1	29%	-7	-4%	-7%	1.7µM*	-1
FC(F)(F)c1ccccc1-c1nc(-c2ccncc2)no1	4%	40*	-4%	-3%	?	47*
COC(=O)c1nn(-c2ccccc2)c(Sc2ccc(Br)cc2)c1/C=N/O	-28%	-2	1%	6%	-11%	-16
CCCCCCCSc1nnc(N)s1	64%	14*	-32%	-3%	-7%	44*
Cc1ccc(Nc2nc3ccccc3c(=O)s2)cc1	?	-3	3%	0%	9%	26
CCSc1ccc([C@@H]2[C@H]3C(=O)N(CC)C(=O)[C@H]3[C@]3(C(=O)OC)CCCCN23)cc1	4.7µM*	.	.	-2%	4.1µM*	.
CCCOc1ccc(CNC(=O)c2ccc3c(c2)N(CC)CCS3)cc1	10%	-1	0%	2%	5%	-2
COc1ccc(C2C(C#N)=C(N)N(c3sc4c(c3C#N)CCCC4)C3=C2C(=O)CC(C)(C)C3)cc1OC (stereo unspecified)	5.2µM*	-7	8%	3%	.	-23
COc1ccc(C2=NN(S(C)(=O)=O)C(c3cccs3)C2)cc1OC (stereo unspecified)	?	44*	-1%	0%	56%	66*
COc1ccc(CNc2nc3ccccc3n2Cc2ccc(Cl)cc2)cc1OC	?	-5	-23%	-8%	?	-1
O=C1NC(=O)/C(=C/c2cccc(O)c2)N1	62%	4	9%	3%	40%	-3
CSc1ccccc1OCc1cc(C(=O)N2CCSCC2)no1	0%	61*	-41%	17%	50%	99*
COc1ccc(CCC(=O)N2CCc3ccccc32)cc1	56%	41*	-56%	8%	135%	133*
CCN1CCN(CCNC(=O)c2ccc3c(c2)N(Cc2ccc(F)cc2)C(=O)c2ccccc2S3=O)CC1 (stereo unspecified)	10%	-2	0%	2%	10µM*	-3
CC(C)c1ccccc1OCCNS(C)(=O)=O	.	-2	-15%	2%	38%	11

Screening data: PubChem BioAssay, National Center for Advancing Translational Sciences (NCATS)
